According to ChEMBL document CHEMBL3988442, “University of Dundee, Small-Polar-MMV Screening Library” (2021):
Among all 48,000 compounds or so, about 13,000 (27%) showed an effect of 50% or more. The list shows a part of the results.

test system: Wolbachia pipientis; assay: Anti-Wolbachia Cell-Based Screen; type: functional; parameters: scale not given: in the data most compounds retested in dose-response had high values; settings: 5 µM

Row | Structure (SMILES) | Percent Effect
1 | CC(O)CN1CCN(C(=O)c2cc3ccccc3n2C)CC1 (centres undefined) | 80.19%
2 | Cc1nnc(CN2CCC(N(C)Cc3nnc(C4CC4)n3C)C2)o1 (centres undefined) | -3.428%
3 | COCCOc1ccc(NC(=O)N(CCCO)CC(C)(C)C)cn1 | 7.116%
4 | CCc1nc(CN2CCCN(C(=O)c3cc(C)on3)CC2)cs1 | -3.396%
5 | O=S(=O)(NCc1cccnc1OC1CCCC1)N1CCCCC1 | 6.628%
6 | Cc1ccc(S(=O)(=O)N2CC(C)Oc3ncccc32)c(C)c1 (centres undefined) | -17.54%
7 | CC(=O)N1CCCC1c1nnn2cc(-c3ccncc3)ccc12.O=C(O)C(F)(F)F (centres undefined) | 7.793%
8 | Cc1nc(C)n(C2CCCN(C(=O)CCOc3cccc(F)c3)C2)n1 (centres undefined) | 103.4%
9 | Cc1ccc(S(=O)(=O)N2CCC(O)(CN(C)C)C2)cc1 (centres undefined) | 128.7%
10 | O=C1OCCN1CCc1nc(-c2cc3c4c(c2)CC(=O)N4CCC3)cs1 | -4.599%
11 | COc1cc(F)ccc1-c1cc(CO)ccn1 | -29.15%
12 | CC(C)(C)c1coc([C@@H]2COCCN2Cc2c[nH]c3ccccc23)n1 | -5.354%
13 | CC(C#N)CNC(=O)Nc1ccc(Br)cc1 (centres undefined) | -11.38%
14 | O=C(NCc1ccccc1CN1CCCCCC1)Nc1nncs1 | -11.94%
15 | c1ccc(CN2CCC(Nc3ncnc4c3CCNCC4)C2)cc1 (centres undefined) | 76.79%
16 | CCOCC(=O)Nc1nccn1Cc1ccc(Br)cc1 | -3.698%
17 | Cc1ccc(CNC(=O)Nc2nnc(C3CC3)s2)n1C | -14.35%
18 | CN(C)S(=O)(=O)N1CCC(Oc2cnccn2)CC1 | 2.095%
19 | O=C(NCc1csc(-c2cccs2)n1)C1NCCc2[nH]cnc21 (centres undefined) | -2.948%
20 | CN(C)C(=O)N1CCc2c(nnn2C)C1COCC1CC1 (centres undefined) | -5.702%
21 | Cc1ccc(C(=O)N2CCC(n3cc(CO)nn3)CC2)cn1 | 1.663%
22 | Cc1cnn(CC2CCCN2Cc2nnc(-c3ccccc3)o2)c1 (centres undefined) | 97.7%
23 | Cc1nn(C)c(C)c1-c1ccnc(N2CCCN(CC(C)C)CC2)n1 | 93.07%
24 | COc1ccc(OC2CCN(C(=O)c3cnc(C)s3)CC2)cc1 | -7.331%
25 | CCc1nc(C(=O)N2CCN(C(=O)CCc3ccccc3)CC2)c[nH]1 | -3.201%

Row | Structure (SMILES) | Percent Effect
26 | CC(C)=CCN1CC2(CCN(Cc3c(F)cccc3F)CC2)CC1=O | -3.567%
27 | CC(C)c1ncc2c(n1)CN(Cc1cccc(C#N)c1)CC2 | -1.681%
28 | CCS(=O)(=O)N1CCc2c(CN(C)Cc3ccco3)cncc2C1.Cl.Cl | 0.2646%
29 | COCc1cn(CC2CCN(Cc3cc(C)[nH]n3)CC2)nn1 | 114.7%
30 | Cc1cncc(C(=O)N2CC[C@@H]3[C@H]2CCC(=O)N3CCN(C)C)c1.O=C(O)C(F)(F)F.O=C(O)C(F)(F)F | -10.7%
31 | Cc1nnc(CN2CCC(Oc3ccc(C)c(C)c3)CC2)o1 | -18.16%
32 | COc1ccc(N2CCN(C(=O)CCn3nnnc3C)CC2(C)C)cc1 | 5.117%
33 | CC(C)(C)c1nc(CN2CCCC2Cn2cncn2)no1 (centres undefined) | 86.44%
34 | CCCC(=O)NC(C(=O)OC)c1cc(F)ccc1F (centres undefined) | 95.91%
35 | CN(C)c1ccnc(C2CCCN2)n1.Cl (centres undefined) | 126.4%
36 | COc1cccc(CCCn2cnnc2[S+](C)[O-])c1 (centres undefined) | 5.279%
37 | CCCN(CCC)CCNc1c(-c2ccccc2)c(=O)c1=O | 97.32%
38 | CCSc1ccc(NC(=O)N2CCCC2c2ccncc2)cn1 (centres undefined) | -0.7424%
39 | I.c1ccc(OCCNC2=NCCCN2)cc1 | 111%
40 | CCCc1n[nH]c(C2CN(C(=O)c3ccc(C)[nH]c3=O)CCO2)n1 (centres undefined) | 101.9%
41 | Cc1nc(NC(=O)NCCCN2CCC(C(N)=O)CC2)sc1C | 92.76%
42 | Cc1noc(C)c1-c1nc(C2CCCN(C(=O)CN)C2)ccc1CO (centres undefined) | 107.5%
43 | CCOC(=O)N1CCC(C(=O)Nc2nnc(C(F)(F)F)[nH]2)CC1 | 5.698%
44 | CC(C)c1cc(NC(=O)CN2CCCC(Cn3cncn3)C2)on1 (centres undefined) | 3.767%
45 | Cn1cc(C(=O)Nc2ccc(CC(=O)NC3CC3)cc2)nn1 | -0.7616%
46 | CN(Cc1ccccn1)C(=O)[C@]12COC[C@H]1CN(Cc1cnn(C)c1)C2 | -17.57%
47 | Cc1ccsc1CCNC(=O)CCC(=O)NC1CCCC1 | -4.731%
48 | Cc1ncsc1CNC(=O)N1CCN(Cc2ccccc2)CC1C (centres undefined) | -7.787%
49 | c1cnn(CC2CCCN2Cc2ccc(-n3cccn3)cc2)c1 (centres undefined) | 123%
50 | Cn1cc(CN2CC(C(=O)Nc3ccccc3)C3(CCOCC3)C2)cn1.O=C(O)C(F)(F)F (centres undefined) | 0.729%

Row | Structure (SMILES) | Percent Effect
51 | O=C(O)C(F)(F)F.O=S(=O)(C1CC1)N1CC[C@H](OCC2CC2)[C@@H]1Cc1cccnc1 | -0.6171%
52 | Cc1ccsc1CN1C[C@@H]2COC[C@]2(CNC(=O)c2ccco2)C1.O=C(O)C(F)(F)F | -18.71%
53 | COc1cccc(-c2ccc(CNC(=O)c3ccc(=O)n(C)c3)cc2)c1 | 0.1145%
54 | CC(C)CCNC(=O)CCc1ccnc2ccccc12 | -1.133%
55 | O=C(c1cc(-c2cn[nH]c2)nc2ccc(F)cc12)N1CCSCC1 | 9.042%
56 | CC(Cn1cncn1)NCCN1CCc2ccccc2C1 (centres undefined) | 12.32%
57 | c1ncc2c(n1)CN(Cc1cn3ccsc3n1)CC2 | -19.58%
58 | Cc1ccc(=O)n(CC2(O)CCN(Cc3c(F)cccc3F)CC2)n1 | 89.56%
59 | CN(C)CC(=O)N1Cc2nc(C(=O)NCc3ccncc3)oc2C1 | -11.57%
60 | COCC1CC2(CCN(S(=O)(=O)C3CC3)CC2)CN1c1ncccn1.O=C(O)C(F)(F)F (centres undefined) | -3.839%
61 | CCC(CC)c1cc(C(=O)N2CCN(C(C#N)C(C)C)CC2)on1 (centres undefined) | -14.62%
62 | CS(=O)(=O)N1C[C@@H]2CC[C@H](C1)N(CCC(=O)NCc1ccco1)C2 | 6.139%
63 | COc1cc2[nH]c(=O)c(CN3CCCC3C)cc2c(OC)c1OC (centres undefined) | -17.42%
64 | CSCC(=O)NC(Cc1ccc(C)cc1)c1ccccn1 (centres undefined) | -0.4247%
65 | Cc1nccnc1N1C[C@H]2CN(C3CCOCC3)C[C@@]2(C(=O)O)C1 | -7.502%
66 | COc1cc(C#N)ccc1OCCN1CCC(n2ccnc2)CC1 | 7.917%
67 | O=C(c1cccnc1O)N1CCCN(c2cccnn2)CC1 | -5.126%
68 | Cn1cnc2c1CCN(CCCOc1ccc(C#N)cc1)C2 | -1.382%
69 | Cc1ccc2c(c1)C(NC(=O)N(C)C)CC21CCN(C(C)C)CC1.O=C(O)C(F)(F)F (centres undefined) | 100.3%
70 | CCN(CC)CCc1nc2c([nH]1)CC(c1ccc(Cl)cc1)CNC2=O (centres undefined) | -9.032%
71 | N#CCCN(Cc1ccccn1)C(=O)Nc1cccnc1 | -3.639%
72 | Cn1ccc(C(=O)NCc2ccccc2Cn2ccnc2)cc1=O | -5.249%
73 | CCN1CCOCC12CCN(C(=O)Cc1cccs1)CC2.O=C(O)C(F)(F)F | 0.8444%
74 | O=C1CCCCN1CC(=O)N1CCCC(c2ccccc2)C1 (centres undefined) | -3.382%
75 | COCc1ncc(CN2CCC(Oc3ccccc3OC)CC2)cn1 | 3.684%

Row | Structure (SMILES) | Percent Effect
76 | CCOCCCNC(=O)CN(c1cc(C)cc(C)c1)S(C)(=O)=O | 107.2%
77 | CCC(=O)Nc1cccc(OCC(=O)N2C[C@H]3CC[C@H]2C3)c1 | 93.75%
78 | CN1CCCN(S(C)(=O)=O)c2cc(F)ccc21 | -11.53%
79 | CCN(CC)C(=O)Nc1ccc(C(=O)N(C)C)c(C)c1 | -2.57%
80 | Cc1cc(C)c(CNC(=O)N2CCC(N3CCNC3=O)CC2)c(C)c1 | -1.308%
81 | Cc1ncc2c(n1)CCCC2NC(=O)c1ccccc1Cn1cncn1 (centres undefined) | -4.956%
82 | Cc1[nH]c2ccccc2c1-c1ccnc(NC[C@H](O)CO)n1 | 2.314%
83 | CN(C)c1cnnc(N2CCN(C(=O)Cc3ccccc3)CC2)c1 | 6.121%
84 | COc1ccc(C)cc1NC(=O)Nc1cnc(N2CCCC2)nc1 | 135.2%
85 | O=S1(=O)C[C@@H]2[C@H](C1)N(Cc1ncc[nH]1)CCN2CCCc1ccccc1 | 97.44%
86 | COc1ccccc1N1CCC(CNC(=O)CN2CSCC2=O)C1 (centres undefined) | -5.034%
87 | CNc1nc(C2CCCN2C(C)=O)nc2c1CN(CCO)CC2.O=CO (centres undefined) | 123.3%
88 | CC(=O)N(C)CC(=O)NC1(c2ccc(Cl)c(Cl)c2)CC1 | -1.911%
89 | Cn1nccc1-c1ccc2nc(C3CCN(CC4CC4)CC3)nn2c1.O=C(O)C(F)(F)F.O=C(O)C(F)(F)F | 97.48%
90 | CC(C)CN1CCC(C(=O)NCCNC(=O)c2ccccc2)CC1 | 10.43%
91 | O=C(c1cscn1)N1CCc2ncnc(-c3ccncc3)c2CC1 | 110.3%
92 | Cc1nn(C)cc1C(=O)NC(CC(C)C)C(=O)Nc1cc[nH]n1 (centres undefined) | 1.449%
93 | CCSC1(CNc2ncc(Br)cn2)CCOCC1 | -0.7161%
94 | CCC(CNC(=O)COC)Oc1cccc(F)c1 (centres undefined) | -17.35%
95 | NC(=O)c1cnc(NCC(=O)NCc2ccccc2)c(Cl)c1 | -2.32%
96 | CCCC(C)(C)NC(=O)CCN1CCOC1=O | 8.427%
97 | Cc1noc(CNc2ccc(CC(=O)N3CCSCC3)cc2)n1 | -10.08%
98 | c1sc(C2CCCC2)nc1CN1CCn2c(nnc2C2CC2)C1 | -0.3735%
99 | CCC(CNC1CCN(C(C)=O)CC1)Oc1cccc(C)c1 (centres undefined) | 3.033%
